Measurements: PubChem BioAssay (NCATS)
Results filed as inconclusive are left out. A call without a number means that no potency is given here. Activity calls are given as the source filed them. Unless noted, calls follow the shape of the dose curve; as a rule, active = well fitted curve in the direction sought with a large enough effect; inconclusive = small, poorly fitted or top-dose-only effect, or another doubt; inactive = no such curve, though single readings can be large; an effect the other way counts as inactive or inconclusive.

Columns and labels:
[1] = target: Cytochrome P450 3A4 (Homo sapiens) (UniProt P08684); assay: qHTS for inhibitors of CYP3A4 against the NCATS DSHEA and TCM libraries (AID 1919971); conditions: recombinant CYP3A4 enzyme activity, luminescence qHTS; series mostly up to 34.1 µM; also: potency is read from the fitted curve at half-maximal effect
Procedure, shortened: (§1)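 Isoform-specific enzyme and substrate levels; enzyme-free wells as background. Reaction: 1x NADPH regenerating system, 30-45 min, room temperature, shielded from light; luminescent detection reagent added, 30 min.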

[2] = target: Cytochrome P450 2C9 (Homo sapiens) (UniProt P11712); assay: qHTS for inhibitors of CYP2C9 against the NCATS DSHEA and TCM libraries (AID 1919973); conditions: recombinant CYP2C9 enzyme activity, luminescence; series mostly up to 34.1 µM; also: potency is read from the fitted curve at half-maximal effect
Procedure, shortened: as §1

[3] = target: Cytochrome P450 2C19 (Homo sapiens) (UniProt P33261); assay: qHTS for inhibitors of CYP2C19 against the NCATS DSHEA and TCM libraries (AID 1919974); conditions: CYP2C19 enzyme inhibition, luminescence qHTS; series mostly up to 34.1 µM;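 also: luminescence from luciferin released by CYP2C19 oxidation of a pro-luciferin substrate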; also: potency is read from the fitted curve at half-maximal effect
Procedure, shortened: as §1

[4] = Dual reporter qHTS for antagonist of Pregnane X Receptor (hPXR) against the NCATS DSHEA and TCM libraries: Fluorescence Readout (AID 1920061); conditions: PXR dual reporter cells, antagonist mode; series mostly up to 40 µM
Procedure, shortened: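 hPXR-Luc HepG2 cells exposed 24 h at 37 C to compounds with 2 uM rifampicin in antagonist mode; luciferase luminescence measured by ONE-Glo, with CellTiter-Fluor viability read beforehand.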

[5] = target: Cytochrome P450 1A2 (Homo sapiens) (UniProt P05177); assay: qHTS for inhibitors of CYPIA2 against the NCATS DSHEA and TCM libraries (AID 1919976); conditions: recombinant CYP1A2 enzyme activity, luminescence; series mostly up to 37 µM; also: potency is read from the fitted curve at half-maximal effect
Procedure, shortened: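 Furafylline served as the plate control. Compounds met CYP1A2 and pro-luciferin substrate 15 min before NADPH regeneration solution (1x) was added; after 30-45 min at RT, P450-Glo reagent was added for 30 min and luminescence was measured.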

[6] = target: Estrogen receptor (Homo sapiens) (UniProt P03372); assay: qHTS assay for small molecule antagonists of estrogen receptor alpha signaling (AID 588513; active = well fitted curve in the direction sought with a large enough effect in the signal ratio, with a control signal flat, not every such curve was filed as active; the % refers to the signal ratio); conditions: ER-alpha-UAS-bla HEK293, beta-lactamase ratio, antagonist mode; series mostly up to 76.9 µM
Procedure, shortened: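 Beta-lactamase reporter, antagonist mode, HEK 293 GripTite cells; 0.5nM E2 stimulus, 18 h, 37 C; CCF4 dye 2 h RT; fluorescence. IC50 and efficacy from Hill fits, normalized to E2 and DMSO.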

[7] = target: Peroxisome proliferator-activated receptor gamma (Homo sapiens) (UniProt P37231); assay: qHTS assay for small molecule agonists of peroxisome proliferator-activated receptor gamma signaling (AID 588536; active = well fitted curve in the direction sought with a large enough effect in the signal ratio, with a control signal flat, not every such curve was filed as active; the % refers to the signal ratio); conditions: HEK293 PPARg-UAS-bla, beta-lactamase ratio, 16 h, percent of rosiglitazone response, DMSO as zero; series mostly up to 76.7 µM
Procedure, shortened: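 Cells were plated and held 6–6.5 h at 37 C, then compounds were added as a titration series. After a further 16 h, CCF4 dye was loaded for 2 h at room temperature and emission at 460/530 nm recorded.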

[8] = target: Vitamin D3 receptor (Homo sapiens) (UniProt P11473); assay: qHTS assay for small molecule antagonists of vitamin D receptor signaling (AID 588541; calls by dose curve;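 also: receptor activated by calcitriol during compound treatment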); conditions: HEK293T VDR-UAS-bla, beta-lactamase ratio, antagonist mode; series mostly up to 76.7 µM
Procedure, shortened: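 VDR-UAS-bla HEK293T cells in 2% charcoal-stripped FBS were stimulated with 1-alpha,25-dihydroxyvitamin D3 (3 nM final) plus compound for 16 h at 37 C. The beta-lactamase CCF4 readout was normalized to 50 nM agonist and DMSO, and Hill fits gave IC50.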

[9] = target: Vitamin D3 receptor (Homo sapiens) (UniProt P11473); assay: qHTS assay for small molecule agonists of vitamin D receptor signaling (AID 588543; calls by dose curve); conditions: HEK293T VDR-UAS-bla, beta-lactamase ratio, 16 h; series mostly up to 76.8 µM
Procedure, shortened: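 β-lactamase reporter, VDR-UAS-bla HEK293T, agonist mode. Cells plated 5 h at 37 °C, compound titration 16 h at 37 °C, CCF4 dye 2 h RT, ratio 460/530 nm. Hill fit → EC50, efficacy vs 50 nM 1α,25-(OH)2D3.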

Chain of Cytochrome P450 2C9 (Homo sapiens) (P11712 whole entry, looked up): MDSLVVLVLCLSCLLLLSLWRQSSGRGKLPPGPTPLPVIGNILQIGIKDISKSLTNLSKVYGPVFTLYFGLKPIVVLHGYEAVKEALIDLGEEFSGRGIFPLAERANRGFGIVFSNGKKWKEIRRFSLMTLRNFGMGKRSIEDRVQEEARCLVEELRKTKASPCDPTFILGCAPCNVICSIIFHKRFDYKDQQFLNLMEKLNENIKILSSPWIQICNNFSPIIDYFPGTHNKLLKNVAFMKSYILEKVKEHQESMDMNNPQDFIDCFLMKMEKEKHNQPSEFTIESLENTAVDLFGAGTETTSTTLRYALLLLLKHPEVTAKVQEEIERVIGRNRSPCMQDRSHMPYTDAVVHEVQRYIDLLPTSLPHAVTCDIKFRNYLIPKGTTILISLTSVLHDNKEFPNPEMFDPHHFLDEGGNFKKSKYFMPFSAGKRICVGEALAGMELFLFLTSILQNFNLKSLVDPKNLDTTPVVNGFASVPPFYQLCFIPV
Chain of Cytochrome P450 2C19 (Homo sapiens) (P33261 whole entry, looked up): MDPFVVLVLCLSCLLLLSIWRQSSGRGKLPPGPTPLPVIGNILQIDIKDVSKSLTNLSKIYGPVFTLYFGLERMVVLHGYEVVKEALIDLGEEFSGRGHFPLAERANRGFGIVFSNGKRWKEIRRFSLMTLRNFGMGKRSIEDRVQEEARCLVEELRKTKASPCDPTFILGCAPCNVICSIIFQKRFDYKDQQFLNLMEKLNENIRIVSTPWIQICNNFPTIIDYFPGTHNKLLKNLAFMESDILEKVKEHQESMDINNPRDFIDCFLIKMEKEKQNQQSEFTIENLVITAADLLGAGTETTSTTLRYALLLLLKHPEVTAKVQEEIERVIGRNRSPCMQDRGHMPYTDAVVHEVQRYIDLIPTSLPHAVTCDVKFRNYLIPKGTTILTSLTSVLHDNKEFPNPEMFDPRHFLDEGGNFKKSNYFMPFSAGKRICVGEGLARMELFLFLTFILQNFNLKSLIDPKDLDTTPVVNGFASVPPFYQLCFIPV
Chain of Cytochrome P450 3A4 (Homo sapiens) (P08684 whole entry, looked up, canonical isoform): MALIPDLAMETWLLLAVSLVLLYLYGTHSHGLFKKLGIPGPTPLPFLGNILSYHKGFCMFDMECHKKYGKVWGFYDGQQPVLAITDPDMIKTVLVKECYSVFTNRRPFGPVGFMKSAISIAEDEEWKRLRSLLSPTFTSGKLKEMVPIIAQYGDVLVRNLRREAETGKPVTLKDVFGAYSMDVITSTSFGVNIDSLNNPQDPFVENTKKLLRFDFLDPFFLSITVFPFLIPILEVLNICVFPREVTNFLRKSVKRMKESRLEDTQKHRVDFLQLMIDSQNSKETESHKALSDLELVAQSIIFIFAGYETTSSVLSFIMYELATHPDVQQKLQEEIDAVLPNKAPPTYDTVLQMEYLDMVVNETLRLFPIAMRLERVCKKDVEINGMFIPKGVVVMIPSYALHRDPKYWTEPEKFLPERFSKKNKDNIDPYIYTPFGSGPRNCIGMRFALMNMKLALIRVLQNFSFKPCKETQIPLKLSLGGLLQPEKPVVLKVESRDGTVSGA
Chain of Cytochrome P450 1A2 (Homo sapiens) (P05177 whole entry, looked up): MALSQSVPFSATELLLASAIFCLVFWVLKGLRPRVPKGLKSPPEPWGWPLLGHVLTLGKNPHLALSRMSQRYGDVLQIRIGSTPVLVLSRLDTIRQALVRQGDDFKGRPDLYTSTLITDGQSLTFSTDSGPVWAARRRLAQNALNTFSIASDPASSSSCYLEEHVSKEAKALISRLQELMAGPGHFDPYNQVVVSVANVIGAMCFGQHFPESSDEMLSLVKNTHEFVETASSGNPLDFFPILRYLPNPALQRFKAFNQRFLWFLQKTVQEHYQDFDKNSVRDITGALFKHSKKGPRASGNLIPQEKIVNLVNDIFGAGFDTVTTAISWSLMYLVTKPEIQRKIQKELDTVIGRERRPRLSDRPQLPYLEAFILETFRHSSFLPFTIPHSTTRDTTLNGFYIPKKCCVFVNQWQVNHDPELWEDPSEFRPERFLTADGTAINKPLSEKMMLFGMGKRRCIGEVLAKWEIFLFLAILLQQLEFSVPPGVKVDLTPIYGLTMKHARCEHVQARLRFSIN
Chain of Vitamin D3 receptor (Homo sapiens) (P11473 whole entry, looked up): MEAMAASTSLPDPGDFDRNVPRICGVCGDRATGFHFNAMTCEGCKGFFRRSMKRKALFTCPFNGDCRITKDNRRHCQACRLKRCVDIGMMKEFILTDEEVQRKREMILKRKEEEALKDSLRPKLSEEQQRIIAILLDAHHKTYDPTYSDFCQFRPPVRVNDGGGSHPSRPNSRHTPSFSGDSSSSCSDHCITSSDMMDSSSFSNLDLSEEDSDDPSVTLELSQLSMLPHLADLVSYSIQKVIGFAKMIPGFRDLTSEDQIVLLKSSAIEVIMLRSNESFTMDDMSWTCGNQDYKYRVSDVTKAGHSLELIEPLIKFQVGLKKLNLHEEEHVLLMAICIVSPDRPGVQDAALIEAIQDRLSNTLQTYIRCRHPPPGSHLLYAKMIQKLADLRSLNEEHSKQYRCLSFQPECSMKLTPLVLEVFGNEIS
Chain of Peroxisome proliferator-activated receptor gamma (Homo sapiens) (P37231 whole entry, looked up): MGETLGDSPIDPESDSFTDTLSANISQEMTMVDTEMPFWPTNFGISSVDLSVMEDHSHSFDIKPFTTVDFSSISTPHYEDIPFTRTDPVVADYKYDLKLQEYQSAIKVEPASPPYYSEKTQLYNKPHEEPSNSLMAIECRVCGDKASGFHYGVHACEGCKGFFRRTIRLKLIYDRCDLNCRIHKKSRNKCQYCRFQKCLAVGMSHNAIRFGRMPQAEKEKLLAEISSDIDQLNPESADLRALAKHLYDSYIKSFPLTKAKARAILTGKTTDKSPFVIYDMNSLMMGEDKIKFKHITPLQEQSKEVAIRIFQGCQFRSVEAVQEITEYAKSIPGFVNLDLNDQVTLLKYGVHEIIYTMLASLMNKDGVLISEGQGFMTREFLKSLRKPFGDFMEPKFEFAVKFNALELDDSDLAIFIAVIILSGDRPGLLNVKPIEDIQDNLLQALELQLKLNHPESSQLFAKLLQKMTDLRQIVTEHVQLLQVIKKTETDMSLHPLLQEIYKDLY
Chain of Estrogen receptor (Homo sapiens) (P03372 whole entry, looked up): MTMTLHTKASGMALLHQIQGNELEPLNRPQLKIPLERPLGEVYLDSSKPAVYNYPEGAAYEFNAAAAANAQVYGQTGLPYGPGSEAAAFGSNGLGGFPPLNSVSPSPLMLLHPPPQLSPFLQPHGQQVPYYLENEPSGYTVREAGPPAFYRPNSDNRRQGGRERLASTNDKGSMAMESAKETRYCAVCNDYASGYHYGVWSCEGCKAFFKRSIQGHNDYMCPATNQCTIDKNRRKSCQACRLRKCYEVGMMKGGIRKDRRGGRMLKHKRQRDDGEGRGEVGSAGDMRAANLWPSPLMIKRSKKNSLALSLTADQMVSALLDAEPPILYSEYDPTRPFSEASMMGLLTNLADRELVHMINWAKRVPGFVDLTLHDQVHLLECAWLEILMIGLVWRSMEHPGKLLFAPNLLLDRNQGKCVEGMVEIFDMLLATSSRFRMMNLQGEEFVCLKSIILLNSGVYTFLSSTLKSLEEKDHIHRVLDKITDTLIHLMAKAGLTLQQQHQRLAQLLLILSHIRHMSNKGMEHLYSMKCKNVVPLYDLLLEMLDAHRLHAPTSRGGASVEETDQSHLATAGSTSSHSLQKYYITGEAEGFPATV

SMILES	Potency [1]	Potency [2]	Potency [3]	outcome [4]	Potency [5]	Potency [6]	outcome [7]	outcome [8]	outcome [9]
C=C(C)C(CC=C(C)C)CC12CC(CC=C(C)C)C(C)(C)C(CC=C(C)C)(C(=O)/C(=C(\O)c3ccc(O)c(O)c3)C1=O)C2=O (stereo not given)	14.1 µM (active)	15.8 µM (active)	25.1 µM (active)	inactive	–	–	–	–	–
OCC1=C[C@@H](O)[C@@H]2C=CO[C@@H](OC3O[C@H](CO)[C@@H](O)[C@H](O)[C@H]3O)[C@H]12 (stereo not given in full)	inactive	inactive	inactive	inactive	inactive	–	–	–	–
CCCCCCCCCC=O	inactive	inactive	inactive	inactive	inactive	–	–	–	–
C=CC(C)(CCC=C(C)C)OC(C)=O (stereo not given)	inactive	inactive	inactive	–	inactive	inactive	inactive	inactive	inactive
Cc1ccc(C(C)C)cc1	inactive	inactive	inactive	inactive	inactive	–	–	–	–
CCCCCCCCCCCCCCCCCCCCCC(=O)O	inactive	inactive	inactive	inactive	inactive	–	–	–	–
CCCCCCCCCCCCCC(=O)OCC(O)CO (stereo not given)	inactive	–	–	inactive	–	–	–	–	–
O=c1cc(-c2ccc(O)cc2)oc2cc(O[C@@H]3O[C@H](CO)[C@@H](O)[C@H](O)[C@H]3O[C@@H]3OC[C@](O)(CO)[C@H]3O)cc(O)c12	inactive	8.91 µM (active)	–	inactive	inactive	–	–	–	–
CC1(C)CC[C@]2(C(=O)O)CC[C@]3(C)C(=CCC4[C@@]5(C)CC[C@@H](O)C(C)(C)C5CC[C@]43C)C2C1 (stereo not given in full)	–	inactive	inactive	inactive	inactive	–	–	–	–
C=C1CC/C=C(/C)CC[C@@H]2[C@@H]1CC2(C)C	–	–	3.55 µM (active)	inactive	3.55 µM (active)	–	–	–	–
O[C@@H]1[C@@H](O)[C@H](OC/C=C/c2ccccc2)O[C@H](CO[C@@H]2OC[C@H](O)[C@H](O)[C@H]2O)[C@H]1O	inactive	inactive	inactive	inactive	inactive	–	–	–	–
CC[C@H](CC[C@@H](C)[C@H]1CCC2C3CCC4C[C@@H](O)CC[C@]4(C)C3CC[C@@]21C)C(C)C (stereo not given in full)	inactive	inactive	inactive	inactive	inactive	–	–	–	–
